Results published in PubChem BioAssay (Tox21).
Inconclusive results are not listed. The source made the active and inactive calls. Unless noted, calls follow the shape of the dose curve; as a rule, active = well fitted curve in the direction sought with a large enough effect in the repeat runs; inconclusive = weak or mixed curves; inactive = no such curve, though single readings can be large; an effect the other way counts as inactive or inconclusive.

Assays:
[1] = qHTS assay to identify aromatase inhibitors - cell viability counter screen (AID 743084);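 also: cells stimulated with testosterone during compound exposure; nearly all actives have a fitted effect of over 55% in size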; also: potency is read from the fitted curve at half-maximal effect
[2] = target: Aryl hydrocarbon receptor (Homo sapiens) (UniProt P35869); experiment: qHTS assay to identify small molecule that activate the aryl hydrocarbon receptor (AhR) signaling pathway (AID 743085);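 also: HG2L7.5c1 human HepG2 liver cells with stably integrated DRE-driven firefly reporter; series mostly up to about 70 µM; nearly all actives have a fitted effect of over 15% in size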
Chain of Aryl hydrocarbon receptor (Homo sapiens) (P35869 whole entry, looked up): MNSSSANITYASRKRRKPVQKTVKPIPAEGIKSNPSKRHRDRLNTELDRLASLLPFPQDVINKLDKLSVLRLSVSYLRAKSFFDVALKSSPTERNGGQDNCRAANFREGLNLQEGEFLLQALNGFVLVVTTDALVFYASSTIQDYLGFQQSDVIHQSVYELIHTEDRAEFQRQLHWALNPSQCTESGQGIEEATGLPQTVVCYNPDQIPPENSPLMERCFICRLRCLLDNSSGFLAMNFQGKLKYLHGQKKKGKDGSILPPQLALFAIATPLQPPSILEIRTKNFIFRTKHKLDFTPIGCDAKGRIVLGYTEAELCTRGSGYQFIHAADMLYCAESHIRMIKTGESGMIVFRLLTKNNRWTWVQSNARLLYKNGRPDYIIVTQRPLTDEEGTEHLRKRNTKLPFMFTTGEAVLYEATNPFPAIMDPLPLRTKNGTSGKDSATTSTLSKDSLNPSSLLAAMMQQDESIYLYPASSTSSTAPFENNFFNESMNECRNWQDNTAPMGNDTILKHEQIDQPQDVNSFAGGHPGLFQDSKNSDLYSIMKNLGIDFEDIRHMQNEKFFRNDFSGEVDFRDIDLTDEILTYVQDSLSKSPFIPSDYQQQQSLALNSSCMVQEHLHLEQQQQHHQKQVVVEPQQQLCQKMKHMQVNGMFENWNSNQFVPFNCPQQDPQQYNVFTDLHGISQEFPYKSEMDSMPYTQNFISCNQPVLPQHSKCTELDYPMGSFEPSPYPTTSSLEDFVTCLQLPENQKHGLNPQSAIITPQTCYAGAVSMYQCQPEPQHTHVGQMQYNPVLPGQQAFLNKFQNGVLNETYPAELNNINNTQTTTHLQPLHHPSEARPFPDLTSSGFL
How it was run: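 Luminescence read-out: ONE-Glo reagent, 30 min at room temperature, in HG2L7.5c1 HepG2 reporter cells treated 24 h at 37C. Viability was measured beforehand by CellTiter-Fluor fluorescence after 30 min at 37C.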

[3] = target: Peroxisome proliferator-activated receptor gamma (Homo sapiens) (UniProt P37231); experiment: qHTS assay to identify small molecule agonists of the peroxisome proliferator-activated receptor gamma (PPARg) signaling pathway (AID 743094; active = well fitted activation curve with a large enough effect in the signal ratio in the repeat runs, not every such curve was filed as active; the % refers to the signal ratio)
Chain of Peroxisome proliferator-activated receptor gamma (Homo sapiens) (P37231 whole entry, looked up): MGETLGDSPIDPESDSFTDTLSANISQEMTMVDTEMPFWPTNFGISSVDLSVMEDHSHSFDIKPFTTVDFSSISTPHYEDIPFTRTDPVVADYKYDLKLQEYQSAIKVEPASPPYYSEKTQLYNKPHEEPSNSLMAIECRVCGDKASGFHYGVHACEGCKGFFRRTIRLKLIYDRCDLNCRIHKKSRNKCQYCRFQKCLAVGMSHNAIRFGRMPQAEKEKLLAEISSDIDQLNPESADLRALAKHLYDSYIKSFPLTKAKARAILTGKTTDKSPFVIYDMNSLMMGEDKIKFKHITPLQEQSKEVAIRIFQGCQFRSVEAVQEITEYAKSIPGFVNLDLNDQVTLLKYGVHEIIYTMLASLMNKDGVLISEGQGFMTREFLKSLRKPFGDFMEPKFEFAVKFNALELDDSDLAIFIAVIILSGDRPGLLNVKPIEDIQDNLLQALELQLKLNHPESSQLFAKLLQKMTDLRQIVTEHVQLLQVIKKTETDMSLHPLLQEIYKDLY
How it was run: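 Compounds dissolved in DMSO were added to PPARg UAS-bla HEK293H cells for 17 h at 37C, and reporter expression was quantified by fluorescence intensity after 1 h with LiveBLAzer B/G FRET substrate.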

[4] = target: Peroxisome proliferator-activated receptor gamma (Homo sapiens) (UniProt P37231); experiment: qHTS assay to identify small molecule antagonists of the peroxisome proliferator-activated receptor gamma (PPARg) signaling pathway (AID 743191; calls by dose curve; also: series mostly up to about 63 µM; nearly all actives have a fitted effect of over 30% in size)
How it was run: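 GeneBLAzer PPARg UAS-bla HEK293H cells carrying a UAS-driven beta-lactamase reporter were plated at 3000 cells/well, preincubated 5 h at 37C, then given compound for 17 h at 37C; LiveBLAzer B/G FRET substrate was read after 1 h at room temperature.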

[5] = qHTS assay to identify small molecule antagonists of the peroxisome proliferator-activated receptor gamma (PPARg) signaling pathway - cell viability counter screen (AID 743194); settings: Potency: co-treated with 50 nM rosiglitazone unless noted; also: nearly all actives have a fitted effect of over 55% in size; also: potency is read from the fitted curve at half-maximal effect
How it was run: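 PPARg-UAS-bla HEK293H cells were plated, rested 5 h at 37 C, then treated with compounds plus rosiglitazone (50 nM final) for 17 h at 37 C; viability was then read by CellTiter-Glo luminescence after 30 min at room temperature.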

[6] = qHTS assay for small molecule agonists of the antioxidant response element (ARE) signaling pathway - cell viability counter screen (AID 743203; calls by dose curve; also: nearly all actives have a fitted effect of over 55% in size; also: potency is read from the fitted curve at half-maximal effect)
How it was run: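 Following 16 hrs of compound treatment at 37C, HepG2 cells with an ARE-controlled beta-lactamase gene were lysed with CellTiter-Glo. Luminescence was read after 30 min at room temperature.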

[7] = qHTS assay for small molecule activators of the heat shock response signaling pathway - cell viability counter screen (AID 743209); also: nearly all actives have a fitted effect of over 50% in size; also: potency is read from the fitted curve at half-maximal effect
How it was run: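 Readout: CellTiter-Glo luminescence, 30 min at room temperature. System: HSE-bla HeLa cells, 1500/well, plated overnight. Treatment: compounds in DMSO, 5 h at 37 C.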

[8] = qHTS assay to identify small molecule agonists of the peroxisome proliferator-activated receptor delta (PPARd) signaling pathway - cell viability counter screen (AID 743211); also: nearly all actives have a fitted effect of over 55% in size; also: potency is read from the fitted curve at half-maximal effect
How it was run: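 Read-out: CellTiter-Glo luminescence, 30 min RT, measured in the same wells as the beta-lactamase reporter. Cells: GeneBLAzer PPAR delta UAS-bla HEK293H, 3000 cells/well, compound exposure 17 h at 37C.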

[9] = target: Peroxisome proliferator-activated receptor delta (Homo sapiens) (UniProt Q03181); experiment: qHTS assay to identify small molecule agonists of the peroxisome proliferator-activated receptor delta (PPARd) signaling pathway (AID 743212; calls by dose curve)
Chain of Peroxisome proliferator-activated receptor delta (Homo sapiens) (Q03181 whole entry, looked up): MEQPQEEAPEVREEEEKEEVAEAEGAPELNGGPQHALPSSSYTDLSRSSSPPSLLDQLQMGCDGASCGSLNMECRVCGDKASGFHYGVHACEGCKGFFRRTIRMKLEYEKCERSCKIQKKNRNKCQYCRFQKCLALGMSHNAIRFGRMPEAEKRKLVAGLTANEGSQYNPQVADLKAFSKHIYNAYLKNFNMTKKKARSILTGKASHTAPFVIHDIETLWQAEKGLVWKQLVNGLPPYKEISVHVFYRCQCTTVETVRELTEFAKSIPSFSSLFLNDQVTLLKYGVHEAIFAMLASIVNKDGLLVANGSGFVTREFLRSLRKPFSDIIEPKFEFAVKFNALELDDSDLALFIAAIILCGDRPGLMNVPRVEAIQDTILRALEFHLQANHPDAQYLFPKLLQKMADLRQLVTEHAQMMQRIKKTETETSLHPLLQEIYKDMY
How it was run: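 A PPARd-bla HEK293H line with beta-lactamase under an Upstream Activator Sequence is treated with compounds at 37 C. Substrate loading for 2 h at room temperature precedes the fluorescence measurement.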

[10] = qHTS assay to identify small molecule antagonists of the peroxisome proliferator-activated receptor delta (PPARd) signaling pathway - cell viability counter screen (AID 743213); also: nearly all actives have a fitted effect of over 50% in size; also: potency is read from the fitted curve at half-maximal effect
How it was run: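 HEK293H cells with the PPARd UAS-bla reporter, co-treated 17 h at 37 C with compounds and L165041 (300 nM final), were lysed with CellTiter-Glo. Luminescence indicated viable cell content.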

[11] = target: Peroxisome proliferator-activated receptor delta (Homo sapiens) (UniProt Q03181); experiment: qHTS assay to identify small molecule antagonists of the peroxisome proliferator-activated receptor delta (PPARd) signaling pathway (AID 743215; active = well fitted inhibition curve with a large enough effect in the signal ratio in the repeat runs, not every such curve was filed as active; the % refers to the signal ratio;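 also: cells stimulated with agonist L165041 at 300 nM final during compound exposure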; also: potency is read from the fitted curve at half-maximal effect)
How it was run: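 HEK293H UAS-bla, PPARd; agonist L165041 300 nM final with cpd in DMSO; 37 C 17 h; FRET substrate, RT 2 h; fluorescence intensity.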

[12] = qHTS assay to identify small molecule agonists of the farnesoid-X-receptor (FXR) signaling pathway - cell viability counter screen (AID 743218); also: nearly all actives have a fitted effect of over 45% in size; also: potency is read from the fitted curve at half-maximal effect
How it was run: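 Parallel cytotoxicity test: compound-treated (16 h, 37 C) HEK 293T FXR-bla reporter cells were lysed with CellTiter-Glo and luminescence recorded.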

[13] = qHTS assay to identify small molecule antagonists of the farnesoid-X-receptor (FXR) signaling pathway - cell viability counter screen (AID 743221; active = well fitted cell-killing curve with a large enough effect in the repeat runs, not every such curve was filed as active; also: nearly all actives have a fitted effect of over 50% in size; also: potency is read from the fitted curve at half-maximal effect)
How it was run: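 HEK 293T FXR-bla cells, 5 h pre-incubation; compound + CDCA 50 uM final, 16 h, 37 C; beta-lactamase FRET read first, then CellTiter-Glo luminescence, 30 min RT.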

[14] = target: Vitamin D3 receptor (Homo sapiens) (UniProt P11473); experiment: qHTS assay to identify small molecule agonists of the vitamin D receptor (VDR) signaling pathway (AID 743222; calls by dose curve)
Chain of Vitamin D3 receptor (Homo sapiens) (P11473 whole entry, looked up): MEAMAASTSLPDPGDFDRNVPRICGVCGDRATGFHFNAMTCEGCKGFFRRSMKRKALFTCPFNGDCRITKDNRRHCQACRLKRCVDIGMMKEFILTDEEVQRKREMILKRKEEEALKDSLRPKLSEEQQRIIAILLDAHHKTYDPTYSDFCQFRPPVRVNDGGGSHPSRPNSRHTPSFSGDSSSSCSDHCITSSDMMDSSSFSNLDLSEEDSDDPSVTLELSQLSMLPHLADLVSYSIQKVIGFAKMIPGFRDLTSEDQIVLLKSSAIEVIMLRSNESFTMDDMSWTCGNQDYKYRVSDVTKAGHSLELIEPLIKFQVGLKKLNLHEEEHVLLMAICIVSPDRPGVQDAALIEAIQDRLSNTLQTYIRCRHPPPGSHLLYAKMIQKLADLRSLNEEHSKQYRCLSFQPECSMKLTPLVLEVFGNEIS
How it was run: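 In VDR-bla cells, compound-induced beta-lactamase expression is quantified by FRET substrate fluorescence. Treatment lasts 16 h at 37C; substrate develops 2 h at room temperature.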

[15] = qHTS assay for small molecule agonists of the antioxidant response element (ARE) signaling pathway (AID 743202; active = well fitted activation curve with a large enough effect in the signal ratio in the repeat runs, not every such curve was filed as active; the % refers to the signal ratio)
How it was run: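 Compounds delivered in DMSO to ARE-bla HepG2 cells (2,000 cells/well, pre-incubated 5 h) and left 16 h at 37 C. LiveBLAzer B/G FRET substrate then added for 2 h at RT before fluorescence reading.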

[16] = qHTS assay to identify small molecule that activate the aryl hydrocarbon receptor (AhR) signaling pathway - cell viability counter screen (AID 743086); also: nearly all actives have a fitted effect of over 45% in size; also: potency is read from the fitted curve at half-maximal effect;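 as to viability change, negative = cytotoxic: HepG2 liver cells carrying the AhR DRE luciferase reporter; series mostly up to about 70 µM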
How it was run: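 HepG2-AhR-luc (HG2L7.5c1) cells, 4000/well, were preincubated 5 h at 37C, exposed to compound in qHTS format for 24 hr at 37C, then given CellTiter-Fluor for 30 min; viability was read as fluorescence in the reporter wells.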

[17] = qHTS assay for small molecule activators of the heat shock response signaling pathway (AID 743210; active = well fitted activation curve with a large enough effect in the signal ratio in the repeat runs, with a control signal flat, not every such curve was filed as active; the % refers to the signal ratio;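 also: HeLa cells with beta-lactamase reporter driven by heat shock elements; series mostly up to about 63 µM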)
How it was run: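 Reporter gene assay: HeLa cells stably bearing an HSE-bla construct, compound treatment 5 h at 37 C, LiveBLAzer substrate 2.5 h at RT, fluorescence intensity.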

[18] = target: Bile acid receptor (Homo sapiens) (UniProt Q96RI1); experiment: qHTS assay to identify small molecule antagonists of the farnesoid-X-receptor (FXR) signaling pathway (AID 743217; active = well fitted inhibition curve with a large enough effect in the signal ratio in the repeat runs, not every such curve was filed as active; the % refers to the signal ratio)
Chain of Bile acid receptor (Homo sapiens) (Q96RI1 whole entry, looked up): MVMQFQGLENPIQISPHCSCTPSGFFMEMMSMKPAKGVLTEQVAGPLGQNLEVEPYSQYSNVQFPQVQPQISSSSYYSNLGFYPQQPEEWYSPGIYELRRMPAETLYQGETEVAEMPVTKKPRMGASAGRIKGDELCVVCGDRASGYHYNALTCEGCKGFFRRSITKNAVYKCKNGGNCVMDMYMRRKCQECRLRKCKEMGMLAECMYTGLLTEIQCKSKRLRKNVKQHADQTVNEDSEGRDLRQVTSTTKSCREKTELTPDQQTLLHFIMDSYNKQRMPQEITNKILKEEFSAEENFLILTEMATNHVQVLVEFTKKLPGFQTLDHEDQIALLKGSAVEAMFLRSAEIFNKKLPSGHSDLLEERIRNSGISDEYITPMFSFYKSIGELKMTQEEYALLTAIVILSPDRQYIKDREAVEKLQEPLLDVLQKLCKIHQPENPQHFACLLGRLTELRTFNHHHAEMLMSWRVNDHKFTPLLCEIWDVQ
How it was run: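 GeneBLAzer FXR-UAS-bla HEK 293T, CDCA-stimulated (50 uM final). Compound treatment 16 h, 37 °C. Detection: beta-lactamase cleavage of B/G FRET substrate, fluorescence.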

[19] = target: Vitamin D3 receptor (Homo sapiens) (UniProt P11473); experiment: qHTS assay to identify small molecule antagonists of the vitamin D receptor (VDR) signaling pathway (AID 743223; active = well fitted inhibition curve with a large enough effect in the signal ratio in the repeat runs, not every such curve was filed as active; the % refers to the signal ratio)
How it was run: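 Beta-lactamase reporter read-out: FRET substrate fluorescence after 2 h at room temperature, following 16 h exposure of VDR-bla cells to test compound plus 3 nM (final) 1alpha,25-dihydroxyvitamin D3 agonist at 37C.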
% is scaled to controls: 0 for no effect and ±100 for the full control effect.

O=[N+]([O-])c1ccc(Cl)c(Cl)c1Cl
inactive: Potency [1] | Potency [2] | Potency [3] | Potency [4] | Potency [5] | Potency [6] | Potency [7] | Potency [8] | Potency [9] | Potency [10] | Potency [11] | Potency [12] | Potency [13] | Potency [14]

CCCCN(CCCC)C(=S)S
inactive: Potency [1] | Potency [2] | Potency [5] | Potency [15] | Potency [6] | Potency [7] | Potency [8] | Potency [12] | Potency [13] | Potency [14]

C=CC(=O)[O][Sn]([CH2]CCC)([CH2]CCC)[CH2]CCC
inactive: Potency [2] | Potency [14]
active: Potency [1] 3440 nM | Potency [16] 4330 nM | Potency [5] 389 nM | Potency [6] 686 nM | Potency [7] 3090 nM | Potency [8] 1950 nM | Potency [11] 776 nM | Potency [12] 1100 nM | Potency [13] 3890 nM

CC(=O)[O-].CC(=O)[O-].CC(=O)[O-].[Sb+3]
inactive: activity change, negative = cytotoxicity [1] 6.01% [at 8.47 µM] | activation [2] 0.374% [at 8.47 µM] | activity change, negative = cytotoxicity [5] -5.68% [at 5.95 µM, co-treated with 50 nM rosiglitazone] | activation [15] -8.79% [at 8.36 µM] | viability change, negative = cytotoxic [6] -9.94% [at 8.36 µM] | activity change, negative = cytotoxicity [7] 4.7% [at 5.95 µM] | activity change, negative = cytotoxicity [8] -20.9% [at 5.95 µM] | viability change, negative = cytotoxic [10] -8.28% [at 6.26 µM]

CC(O)C(=O)[O][Hg][c]1ccccc1 (configuration not stated)
active: Potency [1] 1090 nM | Potency [16] 4860 nM | Potency [5] 436 nM | Potency [6] 686 nM | Potency [7] 1950 nM | Potency [8] 1380 nM | Potency [10] 1950 nM | Potency [12] 1230 nM | Potency [13] 2750 nM
inactive: Potency [2] | Potency [14]

[O]=[Cr][O][Cr]=[O]
inactive: Potency [1] | Potency [2] | Potency [3] | Potency [4] | Potency [5] | Potency [15] | Potency [6] | Potency [7] | Potency [17] | Potency [8] | Potency [10] | Potency [18] | Potency [12] | Potency [13] | Potency [14]

CCN1CCC2(CC1)COc1cc3c(cc12)N(C(=O)c1ccc(-c2ccc(-c4nnc(C)o4)cc2C)cc1)CC3
inactive: Potency [2]
active: Potency [1] 39900 nM | Potency [16] 28300 nM | Potency [5] 7160 nM | Potency [6] 7100 nM | Potency [7] 45200 nM | Potency [11] 18000 nM | Potency [12] 14300 nM | Potency [13] 45200 nM

CC(C)C(Nc1ccc(C(F)(F)F)cc1Cl)C(=O)OC(C#N)c1cccc(Oc2ccccc2)c1 (configuration not stated)
inactive: Potency [1] | Potency [2] | Potency [16] | Potency [5] | Potency [6] | Potency [7] | Potency [8] | Potency [11] | Potency [12] | Potency [13] | Potency [14]

CC(Cl)CCl (configuration not stated)
inactive: Potency [1] | Potency [2] | Potency [4] | Potency [5] | Potency [15] | Potency [6] | Potency [7] | Potency [17] | Potency [11] | Potency [12] | Potency [13] | Potency [14] | Potency [19]

CC(C)[C@@H](Nc1ccc(C(F)(F)F)cc1Cl)C(=O)OC(C#N)c1cccc(Oc2ccccc2)c1 (some centres not stated)
inactive: Potency [1] | Potency [2] | Potency [16] | Potency [5] | Potency [6] | Potency [7] | Potency [8] | Potency [12] | Potency [13] | Potency [14]
